# High-throughput results from PubChem BioAssay.
# SKKanGAS inh: blocks kanamycin growth of S. pyogenes SKKanGAS strain; BacTiter-Glo, 6 h; inhibition, % at 7.5 µM; hit rate 1.3% among 300,000; AID 1662;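 active = mean replicate score, as percent of positive control median, at least 50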;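 note: strain carries kanamycin resistance gene driven by streptokinase promoter and grows in 40 µg/ml kanamycin; loss of luminescence reflects streptokinase promoter inhibition or plain growth inhibition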
# tim23-1 inh: inhibits growth of tim23-1 mutant yeast; S. cerevisiae tim23-1 growth, BacTiter-Glo luminescence, 24 h; inhibition, % at 20 µM; hit rate 1.3% among 330,000; AID 463212;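 active = growth inhibition of the mutant yeast at or above 50%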;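 note: temperature-sensitive mutant grown at 25 °C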
# PfHsp90 set2: reduces growth (ATP signal) of yeast expressing P. falciparum Hsp90 | S. cerevisiae expressing PfHsp90, BacTiter-Glo ATP, 48 h; yeast lacking PDR1 and PDR3 efflux regulators | inhibition, % at 9.4 µM | hit rate 0.32% among 310,000 | AID 504621;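 active = every replicate shows inhibition above about 80%, whatever the replicate mean, limit read from the data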
# TIM10 inh: growth inhibitors of TIM10 yeast strain | inhibition, % at 10 µM | S. cerevisiae TIM10 strain growth, BacTiter-Glo luminescence, 24 h | hit rate 1.4% among 330,000;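 active = inhibition of 40% or more at the single tested concentration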;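 note: wild-type TIM10 isogenic control strain grown at permissive 25 °C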
# tim10-1 inh: tim10-1 yeast growth inhibition. S. cerevisiae tim10-1 ts strain growth, BacTiter-Glo, 24 h. inhibition, % at 20 µM. hit rate 2.2% among 330,000;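 active = inhibition of at least 40%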;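 note: mutant grown at 25 °C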
# EBI2 block: blocks human EBI2 receptor beta-arrestin signaling; P32249; EBI2 beta-arrestin recruitment, luminescence, 7a,25-OHC stimulated; inhibition, % at 5 µM; hit rate 0.81% among 360,000; in the data active = inhibition above about 38%;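 note: enzyme fragment complementation signal reports receptor beta-arrestin coupling in cells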
# Target sequence (P32249 whole entry, looked up, the tested form may be a part): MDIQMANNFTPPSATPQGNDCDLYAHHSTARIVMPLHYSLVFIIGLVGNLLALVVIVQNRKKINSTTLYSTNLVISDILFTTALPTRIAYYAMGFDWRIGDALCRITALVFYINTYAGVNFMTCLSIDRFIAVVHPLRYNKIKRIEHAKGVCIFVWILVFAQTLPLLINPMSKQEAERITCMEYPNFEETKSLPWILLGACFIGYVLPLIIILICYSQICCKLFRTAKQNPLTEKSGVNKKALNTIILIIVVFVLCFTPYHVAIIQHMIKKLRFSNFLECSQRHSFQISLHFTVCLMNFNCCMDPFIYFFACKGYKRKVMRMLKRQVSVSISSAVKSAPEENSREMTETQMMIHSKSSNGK
# Numbers stand for hits; n = inactive; x = no result given. This is a sample that favours compounds with a hit; in the whole collection about 4.7% have one here.
SMILES,SKKanGAS inh,tim23-1 inh,PfHsp90 set2,TIM10 inh,tim10-1 inh,EBI2 block
CC(C)CN(C(=O)CSc1nc2ccccc2o1)c1c(N)n(Cc2ccccc2)c(=O)[nH]c1=O,x,n,n,n,n,n
CCOc1ccc2nc(Cl)c(/C=C/C(=O)c3ccco3)cc2c1,n,n,x,n,n,n
O=C(Nc1nnc(-c2ccncc2)o1)c1ccc2ccccc2c1,78,n,n,n,n,n
CC1=NN(C(=O)c2ccccc2F)C(O)(c2ccc(Cl)cc2)C1 (stereo not drawn),n,n,n,n,n,n
COc1ccc(C(=O)NC(=S)Nc2ccc(Cc3ccncc3)cc2)cc1,n,n,n,n,n,n
O=C(CSc1nnc(-c2ccc(O)cc2)o1)N1CCOCC1,n,n,n,n,n,n
Nc1ccccc1Sc1nc2ccccc2[nH]1,61,n,n,n,n,64
CC1=NNC(=O)/C1=C\c1cn(-c2ccccc2)nc1-c1ccccc1,x,x,n,x,x,63
COc1ccc(CCC(=O)NCC(=O)OCc2ccccc2)cc1,n,n,n,n,n,n
c1cn2c(NC3CCCCC3)c(-c3ccc(SC4CCCCC4)cc3)nc2cn1,88.8,n,n,n,n,n
O=C(NNC1=Nc2ccccc2SC1)c1ccc(Cl)cc1,90.5,n,n,n,n,n
CC(OC(=O)c1ccc(S(C)(=O)=O)c([N+](=O)[O-])c1)C(=O)NC1C2CC3CC(C2)CC1C3 (stereo not drawn),x,x,x,x,x,65.3
CN(C)S(=O)(=O)c1cccc(-c2nnc(-c3ccccc3)o2)c1,n,n,n,n,n,50
Cc1nn(CC(=O)Nc2nnc(C(C)C)s2)c(=O)c2ccccc12,n,n,n,n,n,n
CCCCCC(=O)c1c(C)[nH]c(C(=O)OCC)c1C,n,n,n,n,n,n
Cc1ccc(Sc2ncccc2[N+](=O)[O-])cc1,n,n,n,n,n,n
C[C@@H]1CC=C[C@H]2[C@H]1C(=O)N(Cc1ccccc1)[C@H]2c1ccc(Br)cc1F,51.9,n,n,n,n,n
C=CCn1nnnc1SCC(=O)Nc1cccc(C(F)(F)F)c1,n,n,n,n,n,n
COc1ccc(/C=C/C(=O)NC(=S)NNC(=O)c2ccco2)cc1OC,83.7,n,n,n,n,n
CCOC(=O)COc1ccc2ccccc2c1/C=C/[N+](=O)[O-],n,x,104,x,x,n
Cc1c(Cl)cccc1NC(=S)NCc1ccccc1Cl,n,n,n,n,n,n
Clc1ccc(-c2cc3ccccc3nc2N2CCCC2)cc1,69,n,x,n,n,n
CC1CCN(CC(=O)Nc2cccc(C(=O)Nc3cccc(C(F)(F)F)c3)c2)CC1,n,n,n,n,n,n
O=C(C[C@@H]1C/C=C\C[C@H](Cc2ccc(F)cc2)C(=O)OCCNC1=O)NCCO,x,n,n,n,n,n
CC(C)CC(=O)N1CCN(C(=O)c2cccc(F)c2)CC1,n,n,n,n,n,n
SMILES,SKKanGAS inh,tim23-1 inh,PfHsp90 set2,TIM10 inh,tim10-1 inh,EBI2 block
CCCCC1CCC(c2nc(-c3ccccn3)no2)CC1 (stereo not drawn),61,n,x,n,n,n
Oc1nc(Nc2ccccc2)sc1/C=C1\C=Nc2ccccc21,54,n,n,n,n,n
O=C(CSC1=NS(=O)(=O)c2cc(Cl)ccc2N1)Nc1cccc(F)c1,n,n,n,n,n,n
O=C(O)/C=C/c1cn(-c2ccccc2)nc1-c1cc2ccccc2o1,n,n,90.4,n,n,n
Cc1cc2nc3c(nc2cc1C)C1(C(=O)N(C)C)CCC3(C)C1(C)C (stereo not drawn),n,n,n,n,n,n
COc1cccc(NC(=O)Nc2nc(SC(C)(C)C)ns2)c1,55,n,n,n,n,n
Cc1cccc(C)c1OC(=O)C(c1ccccc1)c1ccccc1,70.9,n,n,n,n,n
CC(NC(=O)Nc1nnc(C(F)(F)F)s1)(C(F)(F)F)C(F)(F)F,84.1,n,n,n,n,n
O=C(OCc1cn([C@@H]2CN(C(=O)C3CCCCC3)[C@@H](c3ccc(Cl)cc3)C[C@H]2O)nn1)c1ccccc1,x,x,x,x,x,n
c1ccc(-n2c3ccccc3c3ccccc32)cc1,58.3,n,x,n,n,n
COc1cc(OC)cc(C(=O)N2CCN(C(=O)c3cccc(F)c3)CC2)c1,n,n,n,n,n,n
O=C(Nc1nnc(-c2ccc3c(c2)CCCC3)o1)C1COc2ccccc2O1 (stereo not drawn),99,n,n,n,n,n
NC(=O)N/N=C/c1sc(N2CCCCC2)nc1-c1cccs1,n,n,n,n,n,n
CCOC(=O)c1sc(N2C(=O)C(O)=C(C(=O)c3ccc(C)o3)C2c2cccc([N+](=O)[O-])c2)nc1C (stereo not drawn),61.3,x,n,x,x,n
N#C/C(=C\c1cn(CCOc2ccccc2)c2ccccc12)C(=O)NCc1cccs1,n,n,n,n,n,n
CC(C)N(C(=O)[C@H]1C[C@H](CC(=O)NCCC2=CCCCC2)C(=O)N2CCc3c([nH]c4ccc(Cl)cc34)[C@]12C)C(C)C,x,n,n,n,n,n
Cc1cc(C)c(NC(=S)N(CCCN2CCN(C)CC2)Cc2cccs2)c(C)c1,n,n,n,n,n,n
COc1cccc2c1OCC([C@@H]1C[C@H]3CN(Cc4cccc(Cl)c4)C(=O)[C@]34CCCN14)=C2,n,n,n,n,n,n
O=C(N/N=C/c1ccc([N+](=O)[O-])s1)c1ccccc1,n,n,n,n,n,n
O=S(=O)(/C=C/c1ccccc1)NC1CCCCCC1,n,n,99,n,n,n
CC(C)C(=O)Nc1cccc(-c2nc3ccccc3c(=O)o2)c1,n,n,n,n,n,n
Cc1nc([N+](=O)[O-])c(C(=O)OCc2ccccc2)n1C,n,n,x,n,n,n
C=CCn1c(=O)c(C(=O)Nc2ncccc2C)c(O)c2ccccc21,x,x,x,x,x,n
COc1ccc(N2CCN(Cc3nc(N)nc(Nc4ccc(C)c(Cl)c4)n3)CC2)cc1,74,n,n,n,n,n
CC(C)N1C(=O)C(Cc2nc3ccccc3c(=O)n2-c2ccccc2)c2ccccc21 (stereo not drawn),n,n,n,n,n,n
CCOC(=O)C1(Cc2ccccc2)CCN(Cc2ccc3c(c2)OCCO3)CC1,n,n,n,n,n,n
CC(C)Cc1nnc(NC(=O)CCC(=O)N2CCN(c3ccccc3)CC2)s1,102.9,n,n,n,n,n
Cc1ccccc1OCC(=O)Nc1ccccc1N1CCCCC1,57.3,n,n,n,n,n
O=C1/C(=C/c2c[nH]c3ccccc23)CCC/C1=C\c1c[nH]c2ccccc12,59,n,n,n,n,n
